# According to the supplement of paper PMC11732987, “Enantioselective OTUD7B fragment discovery through chemoproteomics screening and high-throughput optimisation” (Communications Chemistry, 2025):
# Values without a mark were called inactive.
# What was measured:
# Assay in all cases: log2 ratio of Biotin-Ahx-Ub-VS probe labelling (fragment/DMSO); higher = less target engagement (more negative = stronger competition), active = hit call of the paper (q ≤ 0.05, log2 ratio ≤ -1)
# Details in all cases: compound concentration: 200 uM; treatment time: 3 h
# [1] = target: T1, USP19 (UniProt O94966)
# T1 sequence (whole entry): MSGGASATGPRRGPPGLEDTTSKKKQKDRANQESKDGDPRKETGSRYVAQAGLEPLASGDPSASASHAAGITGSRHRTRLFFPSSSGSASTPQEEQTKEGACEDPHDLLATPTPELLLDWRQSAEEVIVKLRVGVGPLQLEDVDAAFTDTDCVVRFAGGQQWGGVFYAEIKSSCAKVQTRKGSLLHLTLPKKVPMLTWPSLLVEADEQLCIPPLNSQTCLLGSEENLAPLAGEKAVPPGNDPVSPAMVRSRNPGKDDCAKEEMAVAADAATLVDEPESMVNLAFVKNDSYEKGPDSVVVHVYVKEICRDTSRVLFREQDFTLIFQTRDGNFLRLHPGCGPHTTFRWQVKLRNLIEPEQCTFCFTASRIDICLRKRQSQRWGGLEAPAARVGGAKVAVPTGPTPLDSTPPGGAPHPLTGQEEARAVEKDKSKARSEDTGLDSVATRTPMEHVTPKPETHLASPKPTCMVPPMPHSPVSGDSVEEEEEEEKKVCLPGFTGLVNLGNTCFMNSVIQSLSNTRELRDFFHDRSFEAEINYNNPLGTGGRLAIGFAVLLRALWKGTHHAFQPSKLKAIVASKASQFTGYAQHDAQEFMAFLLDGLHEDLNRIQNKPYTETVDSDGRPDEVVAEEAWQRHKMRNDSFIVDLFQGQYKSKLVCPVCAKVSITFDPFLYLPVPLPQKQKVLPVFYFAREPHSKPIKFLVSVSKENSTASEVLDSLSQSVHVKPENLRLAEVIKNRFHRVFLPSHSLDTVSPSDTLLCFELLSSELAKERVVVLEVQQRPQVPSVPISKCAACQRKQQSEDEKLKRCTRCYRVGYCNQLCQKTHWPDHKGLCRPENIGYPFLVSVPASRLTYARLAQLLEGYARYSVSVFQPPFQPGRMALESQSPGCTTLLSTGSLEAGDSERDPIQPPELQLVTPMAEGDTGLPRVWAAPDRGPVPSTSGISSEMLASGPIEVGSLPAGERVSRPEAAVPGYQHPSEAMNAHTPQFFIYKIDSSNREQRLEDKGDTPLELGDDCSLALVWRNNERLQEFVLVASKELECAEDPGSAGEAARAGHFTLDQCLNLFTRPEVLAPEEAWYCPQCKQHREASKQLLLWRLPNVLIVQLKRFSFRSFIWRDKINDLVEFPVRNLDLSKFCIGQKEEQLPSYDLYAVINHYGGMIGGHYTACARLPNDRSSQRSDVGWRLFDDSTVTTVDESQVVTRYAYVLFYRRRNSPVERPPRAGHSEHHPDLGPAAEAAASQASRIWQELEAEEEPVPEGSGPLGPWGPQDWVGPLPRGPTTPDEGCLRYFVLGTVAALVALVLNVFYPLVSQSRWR
# In short: (§1)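 Each value is an average log2 ratio of fragment to vehicle, tested by unpaired t-test. The underlying Spectronaut label-free quantities were global-median-normalised, and only proteins with ≥2 unique peptides were included. Triplicate HEK293T lysate samples (495 µg) were exposed to fragment at 200 µM or vehicle for 3 h, then to Biotin-Ahx-Ub-VS at 0.5 µM final for 1 h, before NeutrAvidin enrichment of labelled DUBs, LysC and trypsin digestion, and diaPASEF LC-MS/MS.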
# [2] = target: T2, USP22 (UniProt Q9UPT9)
# T2 sequence (whole entry): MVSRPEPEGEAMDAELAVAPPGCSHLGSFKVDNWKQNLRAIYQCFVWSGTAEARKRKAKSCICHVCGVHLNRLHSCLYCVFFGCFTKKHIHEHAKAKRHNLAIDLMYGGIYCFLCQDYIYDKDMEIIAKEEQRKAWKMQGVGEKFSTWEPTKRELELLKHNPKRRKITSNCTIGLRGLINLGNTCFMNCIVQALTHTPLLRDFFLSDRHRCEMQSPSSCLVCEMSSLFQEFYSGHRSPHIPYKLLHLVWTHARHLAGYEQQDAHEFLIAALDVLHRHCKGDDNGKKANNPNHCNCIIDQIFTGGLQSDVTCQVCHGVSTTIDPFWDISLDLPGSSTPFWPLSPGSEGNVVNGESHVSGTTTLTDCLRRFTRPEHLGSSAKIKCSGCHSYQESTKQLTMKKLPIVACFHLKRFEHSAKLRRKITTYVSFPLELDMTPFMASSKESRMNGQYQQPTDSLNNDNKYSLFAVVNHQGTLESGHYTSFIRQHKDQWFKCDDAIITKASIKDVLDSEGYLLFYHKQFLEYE
# In short: as §1
# [3] = target: USP24 (UniProt Q9UPU5)
# Sequence of USP24 (Q9UPU5 whole entry): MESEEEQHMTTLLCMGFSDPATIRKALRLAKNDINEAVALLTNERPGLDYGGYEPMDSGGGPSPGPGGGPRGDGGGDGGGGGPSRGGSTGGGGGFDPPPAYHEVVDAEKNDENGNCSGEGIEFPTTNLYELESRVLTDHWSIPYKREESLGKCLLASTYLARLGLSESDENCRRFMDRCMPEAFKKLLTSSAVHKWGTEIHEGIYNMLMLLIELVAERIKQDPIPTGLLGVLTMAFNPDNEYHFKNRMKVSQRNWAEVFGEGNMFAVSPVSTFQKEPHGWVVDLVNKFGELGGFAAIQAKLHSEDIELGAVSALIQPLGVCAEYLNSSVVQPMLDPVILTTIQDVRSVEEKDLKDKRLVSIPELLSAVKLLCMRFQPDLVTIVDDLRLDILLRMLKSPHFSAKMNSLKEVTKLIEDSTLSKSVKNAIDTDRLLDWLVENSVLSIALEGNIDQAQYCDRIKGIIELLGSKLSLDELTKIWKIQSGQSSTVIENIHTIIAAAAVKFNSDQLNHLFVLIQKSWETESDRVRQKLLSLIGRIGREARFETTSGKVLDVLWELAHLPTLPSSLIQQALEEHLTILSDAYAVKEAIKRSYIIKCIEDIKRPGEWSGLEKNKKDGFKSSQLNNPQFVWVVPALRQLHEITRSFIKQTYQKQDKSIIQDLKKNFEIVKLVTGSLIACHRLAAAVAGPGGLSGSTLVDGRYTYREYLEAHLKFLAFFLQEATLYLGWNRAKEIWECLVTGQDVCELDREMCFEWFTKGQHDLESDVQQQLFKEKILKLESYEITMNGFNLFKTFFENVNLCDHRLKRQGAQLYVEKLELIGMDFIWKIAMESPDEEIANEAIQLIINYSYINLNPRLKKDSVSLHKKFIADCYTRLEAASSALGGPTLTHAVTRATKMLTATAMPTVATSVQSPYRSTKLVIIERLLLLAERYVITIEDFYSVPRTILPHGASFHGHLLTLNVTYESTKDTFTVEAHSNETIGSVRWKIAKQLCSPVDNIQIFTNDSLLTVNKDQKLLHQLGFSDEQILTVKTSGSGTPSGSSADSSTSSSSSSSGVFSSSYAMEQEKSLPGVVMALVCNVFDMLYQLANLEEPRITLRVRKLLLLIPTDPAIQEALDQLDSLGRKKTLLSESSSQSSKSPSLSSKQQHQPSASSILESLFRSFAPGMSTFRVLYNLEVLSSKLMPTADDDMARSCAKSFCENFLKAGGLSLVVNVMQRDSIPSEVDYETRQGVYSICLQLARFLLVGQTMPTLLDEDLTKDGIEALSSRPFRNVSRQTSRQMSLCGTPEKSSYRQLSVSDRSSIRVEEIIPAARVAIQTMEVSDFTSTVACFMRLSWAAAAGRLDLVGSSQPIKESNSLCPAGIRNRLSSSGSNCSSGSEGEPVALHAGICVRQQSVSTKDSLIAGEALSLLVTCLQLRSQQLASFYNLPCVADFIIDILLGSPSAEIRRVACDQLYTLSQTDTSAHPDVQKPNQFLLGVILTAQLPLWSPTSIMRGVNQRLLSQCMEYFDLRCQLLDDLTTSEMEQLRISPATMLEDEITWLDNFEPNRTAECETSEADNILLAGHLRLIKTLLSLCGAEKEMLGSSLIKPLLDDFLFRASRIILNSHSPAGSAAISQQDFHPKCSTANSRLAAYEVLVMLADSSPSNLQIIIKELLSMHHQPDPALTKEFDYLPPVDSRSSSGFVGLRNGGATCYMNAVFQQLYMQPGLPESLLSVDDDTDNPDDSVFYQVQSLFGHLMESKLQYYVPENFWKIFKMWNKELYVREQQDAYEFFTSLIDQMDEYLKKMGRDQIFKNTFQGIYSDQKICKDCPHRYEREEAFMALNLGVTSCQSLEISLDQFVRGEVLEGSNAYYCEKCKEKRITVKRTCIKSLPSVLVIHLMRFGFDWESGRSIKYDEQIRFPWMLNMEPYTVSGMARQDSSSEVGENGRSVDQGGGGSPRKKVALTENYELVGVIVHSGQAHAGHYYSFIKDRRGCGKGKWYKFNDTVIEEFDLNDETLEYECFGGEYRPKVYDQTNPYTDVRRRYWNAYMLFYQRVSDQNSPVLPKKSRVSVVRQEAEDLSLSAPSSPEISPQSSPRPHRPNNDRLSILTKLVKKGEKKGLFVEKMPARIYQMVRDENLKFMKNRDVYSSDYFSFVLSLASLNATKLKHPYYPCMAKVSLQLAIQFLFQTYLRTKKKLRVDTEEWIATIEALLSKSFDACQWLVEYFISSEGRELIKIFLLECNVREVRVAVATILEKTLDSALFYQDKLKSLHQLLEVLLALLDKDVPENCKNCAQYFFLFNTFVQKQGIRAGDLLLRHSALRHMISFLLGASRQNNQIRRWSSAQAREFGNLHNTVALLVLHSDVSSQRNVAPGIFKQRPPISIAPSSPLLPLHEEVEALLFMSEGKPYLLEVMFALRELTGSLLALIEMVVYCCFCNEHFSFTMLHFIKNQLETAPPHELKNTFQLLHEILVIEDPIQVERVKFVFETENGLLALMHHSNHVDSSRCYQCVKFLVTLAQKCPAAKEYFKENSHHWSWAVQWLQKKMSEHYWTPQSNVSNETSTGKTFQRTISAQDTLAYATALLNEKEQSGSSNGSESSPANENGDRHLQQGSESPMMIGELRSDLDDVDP
# In short: as §1
# [4] = target: T3, USP25 (UniProt Q9UHP3)
# T3 sequence (whole entry): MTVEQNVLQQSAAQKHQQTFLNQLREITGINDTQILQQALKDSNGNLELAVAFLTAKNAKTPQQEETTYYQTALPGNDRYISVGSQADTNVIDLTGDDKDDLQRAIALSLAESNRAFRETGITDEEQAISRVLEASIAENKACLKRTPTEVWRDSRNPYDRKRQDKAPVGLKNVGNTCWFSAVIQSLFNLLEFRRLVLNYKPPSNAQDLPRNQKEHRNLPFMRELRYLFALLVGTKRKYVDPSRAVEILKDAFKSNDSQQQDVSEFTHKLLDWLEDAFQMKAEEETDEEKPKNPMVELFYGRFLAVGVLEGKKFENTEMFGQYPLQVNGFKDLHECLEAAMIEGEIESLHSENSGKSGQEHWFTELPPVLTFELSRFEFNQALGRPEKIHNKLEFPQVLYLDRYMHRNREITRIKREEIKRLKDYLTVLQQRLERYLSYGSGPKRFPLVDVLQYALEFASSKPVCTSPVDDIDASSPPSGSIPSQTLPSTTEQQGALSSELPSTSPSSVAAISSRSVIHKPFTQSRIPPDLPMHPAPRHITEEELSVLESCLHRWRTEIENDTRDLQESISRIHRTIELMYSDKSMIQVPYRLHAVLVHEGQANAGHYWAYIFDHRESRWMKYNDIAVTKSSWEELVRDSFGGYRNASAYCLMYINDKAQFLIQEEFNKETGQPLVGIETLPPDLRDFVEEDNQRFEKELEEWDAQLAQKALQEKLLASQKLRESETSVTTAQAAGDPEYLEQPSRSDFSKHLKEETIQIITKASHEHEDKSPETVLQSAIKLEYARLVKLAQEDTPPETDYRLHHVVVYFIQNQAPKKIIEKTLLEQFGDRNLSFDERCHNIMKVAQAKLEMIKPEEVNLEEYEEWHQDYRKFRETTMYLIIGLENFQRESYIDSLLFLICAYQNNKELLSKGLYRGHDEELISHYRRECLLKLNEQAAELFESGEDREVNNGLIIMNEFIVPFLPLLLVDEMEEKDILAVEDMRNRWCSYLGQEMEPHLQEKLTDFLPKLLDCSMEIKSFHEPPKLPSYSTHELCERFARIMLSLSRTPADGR
# In short: as §1
# [5] = target: T4, USP28 (UniProt Q96RU2)
# T4 sequence (whole entry): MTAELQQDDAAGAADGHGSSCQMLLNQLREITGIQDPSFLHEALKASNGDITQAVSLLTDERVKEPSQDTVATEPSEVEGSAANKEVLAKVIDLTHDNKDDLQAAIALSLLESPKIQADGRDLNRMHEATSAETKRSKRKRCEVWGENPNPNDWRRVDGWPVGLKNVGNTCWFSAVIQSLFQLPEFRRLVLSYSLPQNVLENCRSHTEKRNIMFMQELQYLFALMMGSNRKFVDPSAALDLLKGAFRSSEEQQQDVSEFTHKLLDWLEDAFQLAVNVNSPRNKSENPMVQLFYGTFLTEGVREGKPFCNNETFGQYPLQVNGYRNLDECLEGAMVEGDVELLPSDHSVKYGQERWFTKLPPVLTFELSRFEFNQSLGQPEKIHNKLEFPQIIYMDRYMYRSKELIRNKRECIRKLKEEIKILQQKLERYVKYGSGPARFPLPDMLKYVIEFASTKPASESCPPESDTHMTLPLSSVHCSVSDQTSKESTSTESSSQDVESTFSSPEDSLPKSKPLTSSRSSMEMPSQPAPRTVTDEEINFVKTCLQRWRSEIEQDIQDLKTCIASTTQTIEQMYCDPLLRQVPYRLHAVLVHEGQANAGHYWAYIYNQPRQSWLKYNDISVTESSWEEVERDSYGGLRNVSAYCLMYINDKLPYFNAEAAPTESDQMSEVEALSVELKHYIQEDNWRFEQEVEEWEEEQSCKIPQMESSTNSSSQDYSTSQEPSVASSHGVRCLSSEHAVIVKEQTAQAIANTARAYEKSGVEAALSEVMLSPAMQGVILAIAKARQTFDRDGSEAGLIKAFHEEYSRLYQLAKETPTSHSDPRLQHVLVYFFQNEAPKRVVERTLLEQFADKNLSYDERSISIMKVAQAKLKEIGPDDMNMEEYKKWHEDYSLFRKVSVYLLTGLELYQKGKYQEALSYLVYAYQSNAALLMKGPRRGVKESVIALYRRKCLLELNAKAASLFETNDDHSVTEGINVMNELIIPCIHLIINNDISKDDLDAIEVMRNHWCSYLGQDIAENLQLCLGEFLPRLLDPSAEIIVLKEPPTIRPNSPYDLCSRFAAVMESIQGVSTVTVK
# In short: as §1
smiles,measurement,setting,value
COc1ccc(Cl)cc1NC(=O)CCl,log2 ratio of Biotin-Ahx-Ub-VS probe labelling,[1],-0.52
same,log2 ratio of Biotin-Ahx-Ub-VS probe labelling,[2],-0.388
same,log2 ratio of Biotin-Ahx-Ub-VS probe labelling,[3],-1.54 (active)
same,log2 ratio of Biotin-Ahx-Ub-VS probe labelling,[4],-0.784
same,log2 ratio of Biotin-Ahx-Ub-VS probe labelling,[5],-0.959
